From PubChem BioAssay AID1159580 (chemical genetic matrix, 2015)
Out of some 5,500 compounds screened, about 2,000 (36%) were called active. Inconclusive results (about 18%) are left out. No stated cut-off is given here; in the data, active means normalized growth mostly below about 0.91 (no sharp cut-off); inconclusive means no clear call, values can overlap the other calls; inactive means mostly above about 0.92. Some of the results follow.

Test: chemical genetic growth profiling, strain panel (AID 1159580);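 further: tested at 20 µM; growth read once vehicle control cultures reached saturation at 30 °C; 1 = growth at the plate median or of vehicle wells; lower values mean less growth of the strain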
Settings: S. cerevisiae deletion strains, growth OD
[1] = locus YGR078C, strain PAC10, active compounds read low
[2] = locus YJR075W, strain HOC1, active compounds read low
[3] = locus YMR263W, strain SAP30, active compounds read low
[4] = locus YNL128W, strain TEP1, active compounds read low
[5] = locus YNL153C, strain GIM3, active compounds read low
[6] = locus YNL322C, strain KRE1, active compounds read low
[7] = locus YPL055C, strain LGE1, active compounds read low
[8] = locus YPL241C, strain CIN2, active compounds read low
[9] = locus YAL013W, strain DEP1, active compounds read low
[10] = locus YBR229C, strain ROT2, active compounds read low
[11] = locus YDL101C, strain DUN1, active compounds read low
[12] = locus YDL134C, strain PPH21, active compounds read low
[13] = locus YEL061C, strain CIN8, active compounds read low
[14] = locus YHR030C, strain SLT2, active compounds read low
[15] = locus YJR043C, strain POL32, active compounds read low
[16] = locus YKL190W, strain CNB1, active compounds read low
[17] = locus YLR039C, strain RIC1, active compounds read low
[18] = locus YLR262C, strain YPT6, active compounds read low
[19] = locus YMR307W, strain GAS1, active compounds read low

Measured: normalized growth

Cn1cc(C(F)(F)F)nc1-c1ccc(OCC(O)CNCCOc2ccc(O)c(C(N)=O)c2)cc1 (stereo not given)
inactive: locus YAL040C, strain CLN3, active compounds read low 0.996 | locus YCL061C, strain MRC1 (second series), active compounds read low 1 | locus YDR363W, strain ESC2, active compounds read low 1.01 | locus YER002W, strain NOP16, active compounds read low 1.04 | [1] 1.01 | [2] 1 | [3] 1.01 | [4] 1.02 | [5] 1.01 | locus YNL175C, strain NOP13, active compounds read low 1.05 | locus YNL197C, strain WHI3, active compounds read low 1.03 | locus YNL224C, strain SQS1, active compounds read low 1.04 | [6] 1.03 | locus YOR083W, strain WHI5 (second series), active compounds read low 0.987 | [7] 1.01 | [8] 1

CC(C)(C)c1ccc(CSc2nc(N)cc(=O)[nH]2)cc1
inactive: [9] 0.993 | [10] 1.02 | locus YCL061C, strain MRC1, active compounds read low 0.998 | [11] 0.981 | [12] 1.01 | locus YDR150W, strain NUM1, active compounds read low 0.949 | [13] 0.995 | [1] 1 | locus YGR229C, strain SMI1, active compounds read low 1.01 | [14] 0.988 | locus YHR087W, strain rtc3, active compounds read low 0.993 | locus YJL187C, strain SWE1, active compounds read low 0.985 | [15] 1.01 | [2] 1.01 | [16] 1.02 | [17] 1.02 | locus YLR058C, strain SHM2 (second series), active compounds read low 1.01 | locus YLR085C, strain ARP6, active compounds read low 0.898 | [18] 1.09 | locus YML094W, strain GIM5, active compounds read low 0.975 | locus YMR219W, strain ESC1, active compounds read low 1 | [3] 1.01 | [19] 0.855 | [4] 1.01 | [5] 1.01 | locus YNL298W, strain CLA4 (second series), active compounds read low 1.01 | [6] 1 | locus YNR030W, strain Alg12, active compounds read low 1.01 | [7] 0.862 | [8] 0.972 | locus YPR135W, strain CTF4, active compounds read low 0.949

CC(=O)Oc1cccc(C(=O)O)c1OC(C)=O
inactive: [9] 1.01 | locus YBR021W, strain FUR4, active compounds read low 0.987 | [10] 1 | locus YCL029C, strain bik1, active compounds read low 1 | locus YDL035C, strain GPR1, active compounds read low 1.03 | locus YDL074C, strain BRE1, active compounds read low 1.01 | [11] 1.01 | [12] 1.01 | locus YDL185W, strain tfp1, active compounds read low 1.02 | locus YDL192W, strain arf1, active compounds read low 1.02 | locus YDR101C, strain arx1, active compounds read low 0.985 | locus YDR162C, strain NBP2, active compounds read low 1.02 | locus YDR318W, strain mcm21, active compounds read low 1.01 | locus YDR388W, active compounds read low 1.01 | locus YDR502C, strain sam2, active compounds read low 1 | [13] 1.01 | locus YER110C, active compounds read low 1.02 | locus YER155C, strain BEM2, active compounds read low 1 | locus YER167W, strain BCK2, active compounds read low 1.01 | locus YGL078C, strain dbp3, active compounds read low 1.01 | locus YGL086W, strain mad1, active compounds read low 0.997 | locus YGL248W, strain PDE1, active compounds read low 1.01 | [1] 1.01 | locus YGR135W, strain pre9, active compounds read low 1.04 | locus YGR252W, strain gcn5, active compounds read low 1 | [14] 1.01 | locus YHR079C, strain IRE1 (second series), active compounds read low 1.01 | locus YHR094C, strain hxt1, active compounds read low 1.01 | locus YHR129C, strain ARP1, active compounds read low 1.01 | locus YHR200W, strain rpn10, active compounds read low 1.02 | locus YIL066C, strain RNR3, active compounds read low 1.01 | locus YIL073C, strain SPO22, active compounds read low 1.05 | locus YIL125W, strain kgd1, active compounds read low 1.01 | locus YIR030C, strain dcg1, active compounds read low 1.01 | locus YJL095W, strain BCK1, active compounds read low 1.01 | locus YJL134W, strain LCB3, active compounds read low 1 | locus YJL168C, strain set2, active compounds read low 1.02 | locus YJL187C, strain SWE1 (second series), active compounds read low 1.01 | [15] 1.01 | [2] 1.03 | locus YKL009W, strain mrt4, active compounds read low 1.03 | locus YKL068W, active compounds read low 1.01 | locus YKL085W, strain MDH1 (second series), active compounds read low 1.07 | locus YKL085W, strain MDH1, active compounds read low 1.07 | [16] 1.01 | locus YKR001C, strain vps1, active compounds read low 1.01 | [17] 1.02 | locus YLR058C, strain SHM2, active compounds read low 1.01 | locus YLR102C, strain apc9, active compounds read low 1.01 | [18] 1.02 | locus YLR268W, strain sec22, active compounds read low 1 | locus YLR330W, strain CHS5, active compounds read low 1.01 | locus YLR342W, strain FKS1 (second series), active compounds read low 1.04 | locus YLR371W, strain rom2, active compounds read low 1 | locus YLR418C, strain cdc73, active compounds read low 1.01 | locus YML016C, strain PPZ1, active compounds read low 1.01 | locus YML032C, strain rad52, active compounds read low 1.02 | locus YML124C, strain tub3, active compounds read low 1.02 | locus YMR078C, strain ctf18, active compounds read low 1.02 | locus YMR223W, strain ubp8, active compounds read low 1.04 | [19] 1.07 | locus YNL067W, strain RPL9B, active compounds read low 1.01 | [5] 0.997 | locus YNL233W, strain BNI4, active compounds read low 1 | locus YNL250W, strain rad50, active compounds read low 1.04 | locus YNL271C, strain bni1, active compounds read low 1.01 | locus YNL298W, strain CLA4, active compounds read low 1.02 | locus YNL307C, strain MCK1, active compounds read low 1.02 | [6] 1.01 | locus YNR052C, strain pop2, active compounds read low 1.01 | locus YOL006C, strain TOP1, active compounds read low 1.06 | locus YOL147C, strain pex11, active compounds read low 1.01 | locus YOR061W, strain CKA2, active compounds read low 1.01 | locus YOR069W, strain VPS5, active compounds read low 1.01 | locus YOR136W, strain idh2, active compounds read low 1.01 | locus YOR144C, strain elg1, active compounds read low 1.01 | locus YOR184W, strain ser1, active compounds read low 1.02 | locus YOR316C, strain cot1, active compounds read low 1.01 | locus YPR119W, strain clb2, active compounds read low 1.01 | locus YPR141C, strain kar3, active compounds read low 1 | locus YPR163C, strain tif3, active compounds read low 1.01 | locus YPR167C, strain met16, active compounds read low 1.01 | strain wtn01, active compounds read low 1.01
